Laboratory results reported in PubChem BioAssay (NCATS).
Several values for one entry are separate records, joined by “and”; a condition that tells them apart may be missing. Equal values may be shown once. Inconclusive results are not listed. Activity calls are given as the source filed them. Unless noted, the call rests on the fitted dose curve; in most records, active means well fitted curve in the direction sought with a large enough effect; inconclusive means small, poorly fitted or top-dose-only effect, or another doubt; inactive means no such curve, though single readings can be large; an effect the other way counts as inactive or inconclusive.

What was measured:
[1] = Primary qHTS for inhibitors of nuclear receptor binding SET domain protein 2 (NSD2) in an isogenic RCH-ACV NSD2 p.E1099K mutant (9B) (AID 1645876); further: nearly all actives have a fitted effect of over 70% in size; further: potency means the concentration at half of the fitted maximal effect
[2] = Primary qHTS for inhibitors of nuclear receptor binding SET domain protein 2 (NSD2) in an RCH-ACV wild type WT cells (2C) (AID 1645877); further: nearly all actives have a fitted effect of over 70% in size; further: potency means the concentration at half of the fitted maximal effect
[3] = molecular target: Catechol O-methyltransferase (Homo sapiens) (UniProt P21964); assay: Confirmatory Screen for Target Class Profiling of Small Molecule Inhibitors of Methyltransferases (AID 1745852; calls by dose curve; on activity change, negative = inhibition: on the % scale 0 is the no-effect control and ±100 the full control effect); details: MTase-Glo luminescence, SAH detection, recombinant enzyme; measured here: COMT max response; stronger effect = lower value
Catechol O-methyltransferase (Homo sapiens), sequence (P21964 whole entry, looked up): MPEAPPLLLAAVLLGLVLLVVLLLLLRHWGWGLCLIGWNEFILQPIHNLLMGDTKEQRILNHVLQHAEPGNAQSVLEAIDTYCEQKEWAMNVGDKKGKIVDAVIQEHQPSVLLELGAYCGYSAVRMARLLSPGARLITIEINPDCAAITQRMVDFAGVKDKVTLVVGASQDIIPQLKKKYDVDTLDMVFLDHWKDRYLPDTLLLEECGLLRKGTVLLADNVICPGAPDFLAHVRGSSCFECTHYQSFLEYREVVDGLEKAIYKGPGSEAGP

[4] = molecular target: Guanidinoacetate N-methyltransferase (Homo sapiens) (UniProt Q14353); assay: as above; details: activity change, negative = inhibition: at 57.3 µM (top of the series) unless noted
[5] = molecular target: Nicotinamide N-methyltransferase (Homo sapiens) (UniProt P40261); assay: as above; details: MTase-Glo luminescence, SAH detection, recombinant enzyme; measured here: NNMT max response; stronger effect = lower value
Nicotinamide N-methyltransferase (Homo sapiens), sequence (P40261 whole entry, looked up): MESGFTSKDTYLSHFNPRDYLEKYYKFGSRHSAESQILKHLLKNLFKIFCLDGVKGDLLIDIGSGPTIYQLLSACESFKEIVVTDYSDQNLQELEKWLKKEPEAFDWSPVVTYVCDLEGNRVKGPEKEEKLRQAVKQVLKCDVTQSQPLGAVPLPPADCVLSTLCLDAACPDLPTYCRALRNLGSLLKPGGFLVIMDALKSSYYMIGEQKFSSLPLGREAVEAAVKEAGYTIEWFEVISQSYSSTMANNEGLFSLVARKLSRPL

[6] = molecular target: Phenylethanolamine N-methyltransferase (Homo sapiens) (UniProt P11086); assay: as above; details: MTase-Glo luminescence, SAH detection, recombinant enzyme; measured here: PNMT max response; stronger effect = lower value
Phenylethanolamine N-methyltransferase (Homo sapiens), sequence (P11086 whole entry, looked up): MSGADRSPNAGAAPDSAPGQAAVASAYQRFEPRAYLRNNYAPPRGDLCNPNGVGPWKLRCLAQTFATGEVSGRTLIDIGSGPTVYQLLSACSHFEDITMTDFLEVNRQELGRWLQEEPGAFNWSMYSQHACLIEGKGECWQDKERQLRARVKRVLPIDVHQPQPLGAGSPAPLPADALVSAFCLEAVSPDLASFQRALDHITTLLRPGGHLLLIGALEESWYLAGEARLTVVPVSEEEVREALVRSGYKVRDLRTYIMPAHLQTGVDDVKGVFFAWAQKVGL

CN(NC(=O)CC(=O)NN(C)C(=S)c1ccccc1)C(=S)c1ccccc1
Potency [1]: 40.9 nM (active) and 8.3 nM (active)
Potency [2]: 40.9 nM (active) and 9.3 nM (active)

CCOc1ccc(-c2ccc(Cn3c(CC(C)(C)C(=O)O)c(SC(C)(C)C)c4cc(OCc5ccc(C)cn5)ccc43)cc2)cn1
Potency [1]: inactive
Potency [2]: inactive
activity [3]: -2.5% and 0.78%
Potency [4]: inactive
activity change, negative = inhibition [4]: -0.671%
activity [5]: -21.6% and -9.46%
activity [6]: -31.2% and -7.43%

CCN(c1cc(C#CCN2CCOCC2)cc(C(=O)NCc2c(C)cc(C)[nH]c2=O)c1C)C1CCC(N(C)CCOC)CC1 (stereo unspecified)
Potency [1]: inactive
Potency [2]: inactive
activity [3]: 15%
activity change, negative = inhibition [4]: 3.71%
activity [5]: -20.4%
activity [6]: 4.61%

CC(C)(O)C1CC=C(C(=O)OCC2OC(Oc3c(O)cc(C(=O)O)cc3O)C(O)C(O)C2O)CC1 (stereo unspecified)
Potency [1]: inactive
Potency [2]: inactive
activity [3]: -71.8%
activity change, negative = inhibition [4]: -3.66% [at 29.8 µM]
activity [5]: -2.85%
activity [6]: -2.18%
